Consider 27 compounds from PubChem BioAssay.

Unmarked numbers belong to inactive results.

A short description of the test: ATP-based viability of Huh7 replicon cells – cell-based, CellTiter-Glo luminescence, basal, 48 h, cytotoxicity control for HCV replication inhibitor project, primary screen (AID 1143).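 Note: Huh7 hepatoma cells carrying a hepatitis C replication reporter with no stimulus; test concentration not given here.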 The following applies: higher = more signal, called active from +8 up or from −8 down.
Consider `C=C(C)C1C(=C)CN([C@H](CO)c2ccccc2)C1=O` (some centres not stated), for which the z-score is -0.677.
`COc1ccc(C(O)C2C=CC3C(=O)N(c4ccccc4)C(=O)C3N2Nc2ccccc2F)cc1OCc1ccccc1` (configuration not stated): the z-score is 0.0131.
As to `COCCCNC(=O)[C@@]1(Cc2ccccc2)N=C(c2ccc(OCCCO)cc2)O[C@H]1c1ccccc1`, the z-score is -1.99.
Next, `CC(C)C(CO)N1C(=O)[C@@H]2[C@H]3C(=O)OCC=C[C@H]3OC23C=CCN(C(C)C)C(=O)[C@@H]13` (some centres not stated): -0.602.
To `[N-]=[N+]=Nc1ccccc1[C@H]1OC(c2ccc(OCCCO)cc2)=N[C@@]1(Cc1ccccc1)C(=O)O` belongs -1.1; to `Cc1ccc(S[C@]2(C(=O)NC(C)C)CC(=O)N(Cc3ccccc3Cl)[C@@H]2c2ccc(CO)cc2I)cc1`, -2.03; to `CN(C)CCCCCCNC(=O)[C@@H]1C[C@@H]2C(=O)N[C@@H](CCCCN)C(=O)N2[C@@H]1c1cccc(OCCO)c1`, -0.598.
Next, `CC(C)(C)OC(=O)CC[C@]12N=C(c3ccc(OCCCO)cc3)O[C@H]1c1ccccc1N(CCS(=O)(=O)c1ccccc1)C2=O`: -2.91.
Take `COCCn1c(C(=O)N2CCCC2)cc2c1C[C@H]1CN(C(=O)c3ccccc3)[C@@](Cc3ccc(F)cc3)(C(=O)OC)[C@@H]21`: the z-score is -1.37.
Regarding `CC1CC/C=C\[C@H]2OC34C=CCN(C(C)(C)C)C(=O)[C@H]3N(CCCCCCO)C(=O)[C@@H]4C2C(=O)O1` (some centres not stated), the z-score is 0.553.
Turning to `COCCOC(=O)N1C(=O)[C@@]2(c3cc(C#Cc4ccc(OC)cc4)ccc31)[C@H](C(N)=O)[C@H]1C(=O)O[C@H](c3ccccc3)[C@H](c3ccccc3)N1[C@@H]2c1ccccc1OCCO`, the z-score is -3.77.
In the case of `O=C1OCCC/C=C\[C@H]2OC34C=CCN(c5ccc6ccccc6c5)C(=O)[C@H]3N(CCCCCCO)C(=O)[C@@H]4C12` (some centres not stated), the z-score is 0.117.
In the case of `COc1ccc([C@H]2C[C@H]3C(Br)=C[C@@H]2C(=O)[C@]32CO2)cc1`, the z-score was 0.0402.
Consider `COCCOC(=O)N1C(=O)[C@@]2(c3cc(C#CCCO)ccc31)[C@H](c1ccc(OCCO)cc1)N1[C@H](c3ccccc3)[C@H](c3ccccc3)OC(=O)[C@H]1[C@@H]2C(=O)N1CCN(c2ncccn2)CC1`, for which the z-score was -0.361.
To `Cc1ccc(C(C)CC(O)C2C=CC3C(=O)N(C)C(=O)C3N2NC(=O)OC(C)(C)C)o1` (configuration not stated) belongs 0.963; to `C=CC[C@@]1(C(=O)N(C)C)N=C(c2ccc(OCCCO)cc2)O[C@@H]1c1ccccc1N=[N+]=[N-]`, -2.25; to `COCCOC(=O)N1C(=O)[C@@]2(c3cc(C#CCCO)ccc31)[C@H](C(=O)Nc1nc3ccccc3s1)[C@H]1C(=O)O[C@H](c3ccccc3)[C@H](c3ccccc3)N1[C@@H]2c1ccc(OCCO)cc1`, -0.224.
On to `O=C(c1ccccc1)N1Cc2ccccc2[C@@H]2OC(c3ccc(OCCCO)cc3)=N[C@]2(Cc2ccccc2)C1=O`, for which the z-score is -3.55.
In the case of `NCCCCCNC(=O)[C@@H]1C[C@@H]2C(=O)N[C@@H](Cc3ccccc3)C(=O)N2[C@@H]1c1cccc(OCCO)c1`, the z-score was 0.213.
To `COc1ccc([C@H]2OC[C@@H]3CC4(CC=CC4)C(=O)N32)cc1` belongs 0.377; to `CN1C(=O)C2C=CC(C(O)Cc3ccccc3)N(Nc3ccccc3)C2C1=O` (configuration not stated), 0.329.
As to `[N-]=[N+]=NCc1ccccc1[C@@H]1OC(c2ccc(OCCCO)cc2)=N[C@]1(Cc1ccccc1N=[N+]=[N-])C(=O)N1CCOCC1`, the z-score was -1.61.
On to `COc1ccc(CCNC(=O)[C@@]2(Sc3ccc(C)cc3)CC(=O)N(C3CCCCC3)[C@@H]2c2ccc(CO)cc2I)cc1`, for which the z-score is -2.23.
To `[N-]=[N+]=NCc1ccccc1[C@@H]1OC(c2ccc(OCCCO)cc2)=N[C@]1(CCS(=O)(=O)c1ccccc1)C(=O)NCc1ccccc1` belongs -1.86; to `O=C1OCC=C[C@H]2OC34C=CCN(CCN5CCOCC5)C(=O)[C@H]3N(CCCO)C(=O)[C@@H]4[C@@H]12` (some centres not stated), -2.3; to `CCc1oc(CC[C@@H](CO)NC(=O)NCCn2cc(C3(O)CCCCC3)nn2)c(C(=O)OC)c1C(=O)OC`, -0.186.
Regarding `COC(=O)[C@@]1(Cc2ccc(F)cc2)[C@H]2c3cc(C(=O)N(C)C)n(Cc4nc5ccccc5[nH]4)c3C[C@H]2CN1C(=O)c1ccccc1`, the z-score was -0.574.
